# Where “and” joins values, the source holds several entries; their conditions need not be identical. Identical values can stand only once. In all, about 6,400 compounds went through this assay and about 610 (9.5%) were called active. The sample holds actives, similar compounds and a random draw of the others, so the mix is not that of the screen. Rule as the data show it: active = activity change below about -70%; inconclusive = no clear call, values can overlap the other calls; inactive = above that. A structure can be active in one record and inactive in another.
# Experiment: Toxoplasma gondii ME49Luc growth in HeLa cells, luciferase, no IFN-y, primary screen (AID 1259421)
# Details: T. gondii ME49Luc in HeLa, 72 h, stronger effect = lower value, concentration not given here
row,Compound,"activity change, negative = inhibition"
1,CO[C@@]12[C@@H]3NC3CN1C1=C(C(=O)C(N)=C(C)C1=O)[C@@H]2COC(N)=O (stereo partly drawn),-81.9% (active) and -22.7% (inactive)
2,O=C(c1ccc(/C=C/c2n[nH]c3ccccc23)cc1)N1CCNCC1,-59.7% (inactive)
3,C/C=C/C/C=C/CCC(=O)[C@H]1O[C@H]1C(N)=O,20.9% (inactive)
4,O=C(O)CCCNC(=O)c1cccnc1,23.7% (inactive)
5,CC[C@@H](C(=O)O)C1CC[C@H](C)C([C@@H](C)[C@H](O)[C@H](C)C(=O)[C@H](CC)C2O[C@]3(C=C[C@@H](O)[C@]4(CC[C@@](C)(C5CC[C@](O)(CC)[C@H](C)O5)O4)O3)[C@H](C)C[C@@H]2C)O1 (stereo partly drawn),-72.7% (active) and -80.8% (active)
6,Cc1ccc(C(=O)Nc2ccc(CN3CCN(C)CC3)c(C(F)(F)F)c2)cc1C#Cc1cnc2cccnn12,-83% (active)
7,C[C@H]1[C@H](C)CC[C@]2(C(=O)O)CC[C@]3(C)C(=CC[C@@H]4[C@@]5(C)CC[C@H](O)C(C)(C)[C@@H]5CC[C@]43C)[C@H]12,-76.6% (active)
8,Cc1ccc(/C(=C\CN2CCCC2)c2ccccn2)cc1,0.786% (inactive) and 2.04% (inactive)
9,Cc1cccc(C)c1NC(=O)c1cc(S(N)(=O)=O)c(Cl)cc1O,15.4% (inactive)
10,CC#C[C@]1(O)CC[C@H]2[C@@H]3CCC4=CC(=O)CCC4=C3[C@@H](c3ccc(N(C)C)cc3)C[C@@]21C,-77.6% (active) and 19.9% (inactive)
11,CC(C)OC(=O)c1cc2c(OCC(O)CNC(C)(C)C)cccc2[nH]1 (stereo not drawn),5.25% (inactive) and 2.42% (inactive)
12,CCCc1c(OCC(O)COc2ccc3c(=O)cc(C(=O)O)oc3c2CCC)ccc(C(C)=O)c1O (stereo not drawn),10.3% (inactive) and -5.08% (inactive)
13,C=C1/C(=C/C=C2\CCC[C@]3(C)[C@@H]([C@H](C)/C=C/[C@@H](C)C(C)C)CC[C@@H]23)C[C@@H](O)C[C@@H]1O,-75% (active)
14,Cn1cc(C[C@@H](N)C(=O)O)c2ccccc21,16% (inactive)
15,CCCCCCCCCCCCCCCC[n+]1ccccc1,-12.3% (inactive) and -82.5% (active)
16,CNC(=O)CN1CCC(Oc2cc3c(Nc4cccc(Cl)c4F)ncnc3cc2OC)CC1,-53.4% (inactive)
17,COc1ccc2[nH]c(S(=O)Cc3ncc(C)c(OC)c3C)nc2n1 (stereo not drawn),29.4% (inactive) and 28.4% (inactive)
18,CCN(Cc1cccc(S(=O)(=O)O)c1)c1cccc(C(=C2C=CC(=[N+](CC)Cc3cccc(S(=O)(=O)O)c3)C=C2)c2ccc(O)cc2S(=O)(=O)O)c1,-44.9% (inactive)
19,C=C[C@@]1(C)CC(=O)[C@@]2(O)[C@](C)(O1)[C@@H](OC(C)=O)[C@@H](O)C1C(C)(C)CC[C@H](O)[C@@]12C (stereo partly drawn),6.95% (inactive)
20,CN[C@H](CNC(=O)N1CCC[C@@H]([C@@H](OCCNC(=O)OC)c2cccc(Cl)c2)C1)C[C@H]1CCCOC1,7.28% (inactive)
21,COc1cc2c(cc1-c1c(C)noc1C)ncc1[nH]c(=O)n([C@H](C)c3ccccn3)c12,-91.9% (active)
22,Cc1c(I)c(=O)n(-c2ccccc2)n1C,9.68% (inactive)

row,Compound,"activity change, negative = inhibition"
1,CN(C)CC/C=C1/c2ccccc2Sc2ccc(Cl)cc21,-62.1% (inactive) and 35.6% (inactive)
2,Clc1ccc(C(Cn2ccnc2)OCc2ccc(Sc3ccccc3)cc2)c(Cl)c1 (stereo not drawn),-73.4% (active)
3,C[C@H](Oc1cc(-c2cnn(C3CCNCC3)c2)cnc1N)c1c(Cl)ccc(F)c1Cl,-84.6% (active) and 9.96% (inactive)
4,COc1ccc2c(=O)c(CC(=O)O)coc2c1,4.96% (inactive)
5,CCOC(=O)[C@H](CCc1ccccc1)N[C@@H](C)C(=O)N1C(=O)N(C)C[C@@H]1C(=O)O,6.47% (inactive)
6,COCCCCC(=NOCCN)c1ccc(C(F)(F)F)cc1,4.87% (inactive)
7,C[C@H]1[C@H](OC(=O)CCC(=O)O)O[C@@H]2O[C@@]3(C)CC[C@H]4[C@H](C)CC[C@@H]1[C@@]24OO3,-80.6% (active)
8,CC1(C)S[C@H]2[C@@H](NC(=O)[C@@H](NC(=O)N3CCN(S(C)(=O)=O)C3=O)c3ccccc3)C(=O)N2[C@@H]1C(=O)O,5.45% (inactive)
9,O=C(OC1C(OC(=O)c2cccnc2)C(OC(=O)c2cccnc2)C(OC(=O)c2cccnc2)C(OC(=O)c2cccnc2)C1OC(=O)c1cccnc1)c1cccnc1 (stereo not drawn),-4.81% (inactive) and 13.2% (inactive)
10,CC(C)C1C2CCC(C2)C1N (stereo not drawn),-31.8% (inactive)
11,NCCNS(=O)(=O)c1cccc2cnccc12,1.67% (inactive)
12,CN1c2cc(O)c(N=NC(N)=O)cc2CC1S(=O)(=O)O (stereo not drawn),-1.43% (inactive)
13,COc1ccccc1N1CCN(CCCCNC(=O)c2ccc3ccccc3c2)CC1,-12.8% (inactive)
14,CC(C)C1CCC(C(=O)N[C@H](Cc2ccccc2)C(=O)O)CC1 (stereo partly drawn),20.3% (inactive)
15,CN1C(CC(=O)c2ccccc2)CCCC1CC(O)c1ccccc1 (stereo not drawn),6.13% (inactive) and 6.36% (inactive)
16,CCCCc1oc2ccccc2c1C(=O)c1cc(I)c(OCCN(CC)CC)c(I)c1,-58.9% (inactive)
17,CC(C)(C)CC(C)(C)c1ccc(O)c(-n2nc3ccccc3n2)c1,47.6% (inactive)
18,C=CCNC(=O)c1cc([N+](=O)[O-])cc2c(=O)[nH]c(Nc3ccc(Cl)c(Cl)c3)nc12,3.13% (inactive) and -6.94% (inactive)
19,OCCN1CCN(CCCN2c3ccccc3Sc3ccc(C(F)(F)F)cc32)CC1,-60% (inactive) and -63.7% (inactive)
20,Cc1cn(C2CC(N=[N+]=[N-])C(CO)O2)c(=O)[nH]c1=O (stereo not drawn),10.1% (inactive)
21,O=c1[nH]c(=O)c2ccccc2o1,7.04% (inactive) and -95.9% (active)

# — PubChem BioAssay AID1259421 (Broad Institute, 2018)
